From PubChem BioAssay AID1159580 (chemical genetic matrix, 2015)
Out of some 5,500 compounds screened, about 2,000 (36%) were called active. About 18% were inconclusive and are not listed. Cut-off read from the data, not from the text of the source: active = normalized growth mostly below about 0.91 (no sharp cut-off); inconclusive = no clear call, values can overlap the other calls; inactive = mostly above about 0.92. The list shows a part of the results.

Assay: chemical genetic growth profiling, strain panel (AID 1159580);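 note: tested at 20 µM; growth read once vehicle control cultures reached saturation at 30 °C; 1 = growth at the plate median or of vehicle wells; lower values mean less growth of the strain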
Conditions: growth OD

Measured: normalized growth

O=C(O[C@@H]1Cc2c(O)cc(O)cc2O[C@@H]1c1cc(O)c(=O)c2c(O)c(O)cc([C@H]3Oc4cc(O)cc(O)c4C[C@H]3O)c2c1)c1cc(O)c(O)c(O)c1
inactive: S. cerevisiae deletion strains, locus YJR066W, strain TOR1, hits give low values 0.969 | S. cerevisiae deletion strains, locus YKL009W, strain mrt4, hits give low values 1.05 | S. cerevisiae deletion strains, locus YKL068W, hits give low values 1.04 | S. cerevisiae deletion strains, locus YKL085W, strain MDH1 (second series), hits give low values 1.03 | S. cerevisiae deletion strains, locus YKL085W, strain MDH1, hits give low values 1.03 | S. cerevisiae deletion strains, locus YKR026C, strain gcn3, hits give low values 0.988 | S. cerevisiae deletion strains, locus YKR091W, strain srl3, hits give low values 0.944 | S. cerevisiae deletion strains, locus YLR102C, strain apc9, hits give low values 1.02 | S. cerevisiae deletion strains, locus YLR113W, strain HOG1, hits give low values 1.11 | S. cerevisiae deletion strains, locus YML032C, strain rad52, hits give low values 0.968 | S. cerevisiae deletion strains, locus YML124C, strain tub3, hits give low values 0.949 | S. cerevisiae deletion strains, locus YMR078C, strain ctf18, hits give low values 1.01 | S. cerevisiae deletion strains, locus YMR125W, strain sto1, hits give low values 1.04 | S. cerevisiae deletion strains, locus YNL183C, strain NPR1, hits give low values 0.963 | S. cerevisiae deletion strains, locus YNL250W, strain rad50, hits give low values 1.05 | S. cerevisiae deletion strains, locus YNL271C, strain bni1, hits give low values 1 | S. cerevisiae deletion strains, locus YNL298W, strain CLA4, hits give low values 0.998 | S. cerevisiae deletion strains, locus YNL307C, strain MCK1, hits give low values 1.01 | S. cerevisiae deletion strains, locus YNL322C, strain KRE1 (second series), hits give low values 0.941 | S. cerevisiae deletion strains, locus YNR049C, strain mso1, hits give low values 0.945 | S. cerevisiae deletion strains, locus YOL012C, strain htz1 0.255 | S. cerevisiae deletion strains, locus YOR136W, strain idh2, hits give low values 0.929 | S. cerevisiae deletion strains, locus YOR144C, strain elg1, hits give low values 0.943 | S. cerevisiae deletion strains, locus YOR231W, strain MKK1, hits give low values 1.02 | S. cerevisiae deletion strains, locus YOR316C, strain cot1, hits give low values 1.02 | S. cerevisiae deletion strains, locus YPL256C, strain CLN2, hits give low values 1.06 | S. cerevisiae deletion strains, locus YPR119W, strain clb2, hits give low values 1.02 | S. cerevisiae deletion strains, locus YPR141C, strain kar3, hits give low values 1.03 | S. cerevisiae deletion strains, locus YPR163C, strain tif3, hits give low values 0.974
active: S. cerevisiae deletion strains, locus YKL160W, strain elf1, hits give low values 0.709 | S. cerevisiae deletion strains, locus YKL190W, strain CNB1, hits give low values 0.211 | S. cerevisiae deletion strains, locus YKR001C, strain vps1, hits give low values 0.809 | S. cerevisiae deletion strains, locus YLL001W, strain dnm1, hits give low values 0.658 | S. cerevisiae deletion strains, locus YLL026W, hits give low values 0.719 | S. cerevisiae deletion strains, locus YLL041C, strain sdh2, hits give low values 0.79 | S. cerevisiae deletion strains, locus YLR027C, strain aat2, hits give low values 0.495 | S. cerevisiae deletion strains, locus YLR039C, strain RIC1, hits give low values 0.271 | S. cerevisiae deletion strains, locus YLR058C, strain SHM2, hits give low values 0.219 | S. cerevisiae deletion strains, locus YLR221C, strain rsa3, hits give low values 0.699 | S. cerevisiae deletion strains, locus YLR258W, strain gsy2, hits give low values 0.638 | S. cerevisiae deletion strains, locus YLR262C, strain YPT6 (second series), hits give low values 0.524 | S. cerevisiae deletion strains, locus YLR262C, strain YPT6, hits give low values 0.552 | S. cerevisiae deletion strains, locus YLR268W, strain sec22, hits give low values 0.644 | S. cerevisiae deletion strains, locus YLR320W, strain mms22, hits give low values 0.635 | S. cerevisiae deletion strains, locus YLR330W, strain CHS5, hits give low values 0.791 | S. cerevisiae deletion strains, locus YLR342W, strain FKS1, hits give low values 0.423 | S. cerevisiae deletion strains, locus YLR357W, strain rsc2, hits give low values 0.624 | S. cerevisiae deletion strains, locus YLR370C, strain arc18, hits give low values 0.593 | S. cerevisiae deletion strains, locus YLR371W, strain rom2, hits give low values 0.661 | S. cerevisiae deletion strains, locus YLR384C, strain iki3, hits give low values 0.784 | S. cerevisiae deletion strains, locus YLR418C, strain cdc73, hits give low values 0.505 | S. cerevisiae deletion strains, locus YML016C, strain PPZ1, hits give low values 0.111 | S. cerevisiae deletion strains, locus YML120C, strain ndi1, hits give low values 0.727 | S. cerevisiae deletion strains, locus YMR058W, strain fet3, hits give low values 0.0992 | S. cerevisiae deletion strains, locus YMR129W, hits give low values 0.789 | S. cerevisiae deletion strains, locus YMR205C, strain PFK2, hits give low values 0.416 | S. cerevisiae deletion strains, locus YMR223W, strain ubp8, hits give low values 0.844 | S. cerevisiae deletion strains, locus YMR231W, strain pep5, hits give low values 0.229 | S. cerevisiae deletion strains, locus YMR263W, strain SAP30, hits give low values 0.743 | S. cerevisiae deletion strains, locus YMR307W, strain GAS1, hits give low values 0.426 | S. cerevisiae deletion strains, locus YNL067W, strain RPL9B, hits give low values 0.547 | S. cerevisiae deletion strains, locus YNL071W, strain lat1, hits give low values 0.747 | S. cerevisiae deletion strains, locus YNL209W, strain ssb2, hits give low values 0.141 | S. cerevisiae deletion strains, locus YNL233W, strain BNI4, hits give low values 0.623 | S. cerevisiae deletion strains, locus YNL248C, strain rpa49, hits give low values 0.862 | S. cerevisiae deletion strains, locus YNL322C, strain KRE1, hits give low values 0.243 | S. cerevisiae deletion strains, locus YNR052C, strain pop2, hits give low values 0.754 | S. cerevisiae deletion strains, locus YOL147C, strain pex11, hits give low values 0.862 | S. cerevisiae deletion strains, locus YOR001W, strain rrp6, hits give low values 0.736 | S. cerevisiae deletion strains, locus YOR061W, strain CKA2, hits give low values 0.441 | S. cerevisiae deletion strains, locus YOR069W, strain VPS5, hits give low values 0.503 | S. cerevisiae deletion strains, locus YOR070C, strain gyp1, hits give low values 0.569 | S. cerevisiae deletion strains, locus YOR080W, strain dia2, hits give low values 0.253 | S. cerevisiae deletion strains, locus YOR083W, strain WHI5, hits give low values 0.541 | S. cerevisiae deletion strains, locus YOR106W, strain vam3, hits give low values 0.143 | S. cerevisiae deletion strains, locus YOR184W, strain ser1, hits give low values 0.649 | S. cerevisiae deletion strains, locus YOR265W, strain rbl2, hits give low values 0.699 | S. cerevisiae deletion strains, locus YOR270C, strain vph1, hits give low values 0.255 | S. cerevisiae deletion strains, locus YOR290C, strain snf2, hits give low values 0.487 | S. cerevisiae deletion strains, locus YPL051W, strain arl3, hits give low values 0.279 | S. cerevisiae deletion strains, locus YPL078C, strain atp4, hits give low values 0.731 | S. cerevisiae deletion strains, locus YPL106C, strain sse1, hits give low values 0.66 | S. cerevisiae deletion strains, locus YPL240C, strain hsp82, hits give low values 0.779 | S. cerevisiae deletion strains, locus YPL241C, strain CIN2, hits give low values 0.509 | S. cerevisiae deletion strains, locus YPR167C, strain met16, hits give low values 0.918 | S. cerevisiae deletion strains, strain wtn01, hits give low values 0.679 | S. cerevisiae strains, strain wild type, hits give low values 0.0985
